Measured values reported in the supplement of paper PMC10981050.
Values joined by “and” are separate entries in the source; they are usually repeats but may differ in a detail not shown here. Identical values can stand only once. Counter-ions that a name gives are not always drawn.

Key:
Experiment in all cases: cell viability relative to vehicle control; higher = less cytotoxic
Settings in all cases: 10 µM
K562 = tested on: K562
Summary of the method: (§1)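 Four leukaemia lines, as CRISPR-edited mutant clones and isogenic wild-type clones, were tested against Selleck bioactive, kinase and epigenetic probe libraries after removal of identity-inconsistent compounds. Cells were exposed to a single 10 µM dose for 48 h, and CellTiter-Glo luminescence was then read. Viability was calculated relative to the on-plate vehicle control.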

MARIMO = tested on: MARIMO
Summary of the method: as §1

MOLM14 = tested on: MOLM14
Summary of the method: as §1

OCI-AML2 = tested on: OCI-AML2
Summary of the method: as §1

| SMILES | cell viability (K562; SRSF2 genotype: SRSF2 P95H/wt) | cell viability (K562; SRSF2 genotype: SRSF2 wt/wt) | cell viability (MARIMO; SRSF2 genotype: SRSF2 P95H/wt) | cell viability (MARIMO; SRSF2 genotype: SRSF2 wt/wt) | cell viability (MOLM14; SRSF2 genotype: SRSF2 P95H/wt) | cell viability (MOLM14; SRSF2 genotype: SRSF2 wt/wt) | cell viability (OCI-AML2; SRSF2 genotype: P95H/wt) | cell viability (OCI-AML2; SRSF2 genotype: wt/wt) |
| --- | --- | --- | --- | --- | --- | --- | --- | --- |
| O=C(CCCCc1ccc2c(c1)OCO2)N1CCCCC1 [Tetrahydropiperine] | 91.7% and 93.2% | 97.2% | 88.6% | 102% | 89.8% | 93.9% | 85% | 88.3% |
| CC1=CCC(=C(C)C)C(=O)CC(C)=CCC1 [Germacrone] | 110% and 109% | 111% | 107% | 103% | 110% | 106% | 95.1% | 101% |
| CCOC(=O)n1ccn(C)c1=S [Carbimazole] | 107% and 106% | 113% | 110% | 103% | 103% | 111% | 108% | 97.4% |
| OCc1c[nH]c2ccccc12 [Indole-3-carbinol] | 102% and 107% | 99.8% | 105% | 113% | 95.1% | 104% | 105% | 106% |
| Cc1c(-c2ccnn2C)cc(C(=O)NCc2ccc(S(C)(=O)=O)cn2)c(=O)n1-c1cccc(C(F)(F)F)c1 | 97.6% and 102% | 100% | 112% | 105% | 109% | 106% | 107% | 113% |
| CN1CCN(c2ccc3nc(-c4c(N)c5c(F)cccc5[nH]c4=O)[nH]c3c2)CC1 [Dovitinib (TKI258) Lactate] | 5.06% and 10.2% | 8.08% | 9.85% | 12% | 0.28% | 0.3% | 0.28% | 0.65% |
| CCN(CCCc1ccccc1)CCCc1ccccc1 [Alverine Citrate] | 75.1% and 81.5% | 80.6% | 69.5% | 83.8% | 80.3% | 87.4% | 87.6% | 86.5% |
| C=C1CCOC1=O [2-Methylenebutyrolactone] | 106% and 101% | 104% | 97.3% | 105% | 88.6% | 107% | 125% | 126% |
| CC(C)(C)S(=O)(=O)c1ccc2nccc(Nc3n[nH]c4ccc(F)cc34)c2c1 | 91.4% and 95.8% | 98.8% | 92.8% | 99.5% | 88% | 95.6% | 88.9% | 86.2% |
| Cc1ccc(-n2nc(C(C)(C)C)cc2NC(=O)NCc2cc(F)ccc2Oc2ccc3c(cnn3CCO)c2)cc1 [Pexmetinib (ARRY-614)] | 17.1% and 26.4% | 23.6% | 68% | 69.4% | 32.8% | 25.9% | 50% | 54.4% |
| C=CC(=O)Nc1cccc(Nc2nc(Nc3ccc(N4CCN(C(C)=O)CC4)cc3OC)ncc2C(F)(F)F)c1 [Rociletinib (CO-1686, AVL-301)] | 54.5% and 77.9% | 68.3% | 34.9% | 29.4% | 6.76% | 11.9% | 10.2% | 19% |
| Nc1ncnc2c1c(I)cn2C1OC(CO)C(O)C1O (configuration not stated) [5-Iodotubercidin] | 4.74% and 10.8% | 6.66% | 12.2% | 5.58% | 0.78% | 0.42% | 2.92% | 13.1% |
| N#Cc1cccc(-c2c[nH]c3ncnc(N4CCOCC4)c23)c1 | 102% and 106% | 102% | 81.9% | 92.8% | 96.8% | 103% | 109% | 106% |
| Cc1cc([C@@H](C)Nc2ccccc2C(=O)O)c2nc(N3CCOCC3)cc(=O)n2c1 | 88.7% and 86.4% | 89.2% | 66.9% | 66.3% | 49.6% | 48.3% | 49.8% | 56.1% |
| OC[C@H]1O[C@@H](n2cnc3c(O)nc(O)nc32)[C@H](O)[C@@H]1O [Xanthosine] | 101% and 100% | 96% | 99.9% | 101% | 99.6% | 98.5% | 93.2% | 99.7% |
| CN1CCN(c2ccc(Nc3ncc4cc(C#N)c(=O)n(C5CCCC5)c4n3)cc2)CC1 | 79.5% and 104% | 87.8% | 60.4% | 58.4% | 17.9% | 16.4% | 21.4% | 29.1% |
| CCOC(=O)/C=C\C(=O)OCC [Diethylmaleate] | 102% and 96.1% | 99.8% | 97.5% | 109% | 104% | 105% | 98.9% | 111% |
| Cc1nc(C)c(C)nc1C [Tetramethylpyrazine] | 111% and 112% | 118% | 107% | 111% | 108% | 107% | 112% | 116% |
| Cn1nnc2c(C(N)=O)ncn2c1=O [Temozolomide] | 99.9% and 108% | 101% | 94.5% | 94.2% | 86% | 99.2% | 94.9% | 96.6% |
| COc1cc(N)c(Cl)cc1C(=O)NC1CCN(CCCOc2ccc(F)cc2)CC1OC (configuration not stated) [Cisapride hydrate] | 93.4% and 92.3% | 95.5% | 93.3% | 105% | 99.8% | 102% | 105% | 99.8% |

| SMILES | cell viability (K562; SRSF2 genotype: SRSF2 P95H/wt) | cell viability (K562; SRSF2 genotype: SRSF2 wt/wt) | cell viability (MARIMO; SRSF2 genotype: SRSF2 P95H/wt) | cell viability (MARIMO; SRSF2 genotype: SRSF2 wt/wt) | cell viability (MOLM14; SRSF2 genotype: SRSF2 P95H/wt) | cell viability (MOLM14; SRSF2 genotype: SRSF2 wt/wt) | cell viability (OCI-AML2; SRSF2 genotype: P95H/wt) | cell viability (OCI-AML2; SRSF2 genotype: wt/wt) |
| --- | --- | --- | --- | --- | --- | --- | --- | --- |
| O=c1ncn2nc(Sc3ccc(F)cc3F)ccc2c1-c1c(Cl)cccc1Cl | 84.8% and 86.8% | 83.6% | 77.9% | 84% | 82.1% | 92.9% | 64.1% | 68.6% |
| CCC/C=C1\OC(=O)C2=C1CCC=C2 [Ligustilide] | 84.1% and 83.7% | 85.5% | 60.9% | 65.6% | 52.7% | 49.4% | 64.8% | 63.9% |
| Nc1nc(NC2CC2)cc(-c2cccc(Cl)c2Cl)n1 | 26.5% and 36.8% | 41.5% | 41.3% | 38% | 34.5% | 21.5% | 60.8% | 48.5% |
| COc1ccc(Cl)cc1NC(=O)Nc1cc(C)nc2ccccc12 | 81.3% and 91.2% | 87% | 98.8% | 99.1% | 87.6% | 90.1% | 82.7% | 74.1% |
| C[C@H](CC(=O)C[C@@H](C)[C@H]1C[C@H](O)[C@@]2(C)C3=C(C(=O)C[C@]12C)[C@@]1(C)CCC(=O)C(C)(C)[C@@H]1C[C@@H]3O)C(=O)O [Ganoderic acid A] | 102% and 109% | 103% | 104% | 104% | 99.5% | 102% | 102% | 111% |
| O=c1oc2c(O)c(O)cc3c(=O)oc4c(O)c(O)cc1c4c23 [Ellagic acid] | 92.7% and 105% | 93.7% | 96.3% | 105% | 106% | 103% | 101% | 101% |
| COC(=O)CNC(=O)C(=O)OC | 93% and 96.6% | 96.3% | 89.1% | 90.8% | 92.6% | 94.5% | 56.9% | 64.9% |
| O=C(O)c1ccc(Cl)cc1O [4-Chloro-2-hydroxybenzoic acid] | 108% and 109% | 98.6% | 104% | 103% | 101% | 107% | 101% | 115% |
| CN1CCC(COc2cnc(-c3cccc(Cn4nc(-c5cccc(C#N)c5)ccc4=O)c3)nc2)CC1 | 30.9% and 26.1% | 30.5% | 61.7% | 63.6% | 55.6% | 47.5% | 49.2% | 52.8% |
| COc1cc2nc(N3CCN(C(=O)C4COc5ccccc5O4)CC3)nc(N)c2cc1OC (configuration not stated) [Doxazosin mesylate] | 94.7% and 100% | 95.9% | 105% | 101% | 92.2% | 105% | 92.7% | 96.5% |
| CCc1c2c(nc3ccc(OC(=O)N4CCC(N5CCCCC5)CC4)cc13)-c1cc3c(c(=O)n1C2)COC(=O)[C@]3(O)CC [Irinotecan HCl Trihydrate (Campto)] | 59.7% and 76.8% | 63.1% | 6.18% | 6.47% | 15.1% | 4.24% | 3.79% | 2.87% |
| C=C1CCN([C@H](C)[C@](O)(Cn2cncn2)c2ccc(F)cc2F)CC1 [Efinaconazole] | 86.9% and 94% | 96.9% | 76.3% | 88.3% | 85.8% | 95.8% | 82.2% | 83.5% |
| CCc1c2c(nc3ccc(O)cc13)-c1cc3c(c(=O)n1C2)COC(=O)[C@]3(O)CC | 10.1% and 21.4% | 13.4% | 5.36% | 3.23% | 1.02% | 0.95% | 0.48% | 1.9% |
| C[C@H](NCc1ccc(OCc2cccc(F)c2)cc1)C(N)=O [Safinamide] | 101% and 109% | 107% | 103% | 105% | 98.7% | 106% | 104% | 106% |
| O=C(Nc1cccc(C2=NCCN2)c1)Nc1cccc(C2=NCCN2)c1 [Imidocarb dipropionate] | 98.4% and 92.2% | 95.3% | 91.5% | 103% | 80.2% | 87.7% | 88.6% | 89.4% |
| C=C1/C(=C\C=C2/CCC[C@]3(C)[C@@H]([C@H](C)CCCC(C)C)CC[C@@H]23)C[C@@H](O)C[C@@H]1O [Alfacalcidol] | 90.3% and 95.4% | 99.1% | 82.5% | 82.5% | 84.9% | 94.2% | 98.7% | 110% |
| C#C[C@]1(O)CC[C@H]2[C@@H]3CCC4=CC(=O)CC[C@@H]4[C@H]3CC[C@@]21CC [Levonorgestrel (Levonelle)] | 104% and 102% | 101% | 95.7% | 109% | 104% | 103% | 105% | 108% |
| CCCCc1nc(C)c(CC(=S)N(C)C)c(=O)n1Cc1ccc(-c2ccccc2-c2nnn[nH]2)cc1 [Fimasartan] | 100% and 107% | 106% | 108% | 109% | 101% | 103% | 106% | 93.1% |
| CC1=C(C(=O)OC(C)C)C(c2cccc([N+](=O)[O-])c2)C(C(=O)OC2CN(C(c3ccccc3)c3ccccc3)C2)=C(N)N1 (configuration not stated) [Azelnidipine] | 74.3% and 58.4% | 58.8% | 58.1% | 80.1% | 82.1% | 82.3% | 71.3% | 58% |
